From PubChem BioAssay AID1159580 (chemical genetic matrix, 2015)
Screen size: about 5,500 compounds; about 2,000 (36%) were called active. Roughly 18% stayed inconclusive and do not appear here. Rule as the data show it: active = normalized growth mostly below about 0.91 (no sharp cut-off); inconclusive = no clear call, values can overlap the other calls; inactive = mostly above about 0.92. The list shows a part of the results.

Assay: chemical genetic growth profiling, strain panel (AID 1159580);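 also: tested at 20 µM; growth read once vehicle control cultures reached saturation at 30 °C; 1 = growth at the plate median or of vehicle wells; lower values mean less growth of the strain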
Conditions: growth OD

Measured: normalized growth

CCOP(=S)(OCC)Oc1cc(C)nc(C(C)C)n1
inactive: S. cerevisiae deletion strains, locus YAL013W, strain DEP1, stronger effect = lower value 0.978 | S. cerevisiae deletion strains, locus YBR021W, strain FUR4, stronger effect = lower value 1.03 | S. cerevisiae deletion strains, locus YBR229C, strain ROT2, stronger effect = lower value 0.955 | S. cerevisiae deletion strains, locus YCL029C, strain bik1, stronger effect = lower value 0.985 | S. cerevisiae deletion strains, locus YDL035C, strain GPR1, stronger effect = lower value 0.946 | S. cerevisiae deletion strains, locus YDL074C, strain BRE1, stronger effect = lower value 0.901 | S. cerevisiae deletion strains, locus YDL101C, strain DUN1, stronger effect = lower value 0.96 | S. cerevisiae deletion strains, locus YDL134C, strain PPH21, stronger effect = lower value 0.995 | S. cerevisiae deletion strains, locus YDL185W, strain tfp1, stronger effect = lower value 0.972 | S. cerevisiae deletion strains, locus YDL192W, strain arf1, stronger effect = lower value 0.985 | S. cerevisiae deletion strains, locus YDR101C, strain arx1, stronger effect = lower value 1 | S. cerevisiae deletion strains, locus YDR150W, strain NUM1, stronger effect = lower value 0.984 | S. cerevisiae deletion strains, locus YDR162C, strain NBP2, stronger effect = lower value 0.976 | S. cerevisiae deletion strains, locus YDR318W, strain mcm21, stronger effect = lower value 0.98 | S. cerevisiae deletion strains, locus YDR388W, stronger effect = lower value 0.991 | S. cerevisiae deletion strains, locus YDR502C, strain sam2, stronger effect = lower value 0.994 | S. cerevisiae deletion strains, locus YEL061C, strain CIN8, stronger effect = lower value 0.989 | S. cerevisiae deletion strains, locus YER110C, stronger effect = lower value 0.981 | S. cerevisiae deletion strains, locus YER155C, strain BEM2, stronger effect = lower value 0.996 | S. cerevisiae deletion strains, locus YER167W, strain BCK2, stronger effect = lower value 0.99 | S. cerevisiae deletion strains, locus YGL078C, strain dbp3, stronger effect = lower value 0.995 | S. cerevisiae deletion strains, locus YGL086W, strain mad1, stronger effect = lower value 0.989 | S. cerevisiae deletion strains, locus YGL248W, strain PDE1, stronger effect = lower value 0.961 | S. cerevisiae deletion strains, locus YGR078C, strain PAC10, stronger effect = lower value 0.976 | S. cerevisiae deletion strains, locus YGR135W, strain pre9, stronger effect = lower value 0.995 | S. cerevisiae deletion strains, locus YGR229C, strain SMI1, stronger effect = lower value 0.991 | S. cerevisiae deletion strains, locus YGR252W, strain gcn5, stronger effect = lower value 0.998 | S. cerevisiae deletion strains, locus YHR030C, strain SLT2, stronger effect = lower value 0.988 | S. cerevisiae deletion strains, locus YHR079C, strain IRE1 (second series), stronger effect = lower value 0.994 | S. cerevisiae deletion strains, locus YHR094C, strain hxt1, stronger effect = lower value 0.996 | S. cerevisiae deletion strains, locus YHR129C, strain ARP1, stronger effect = lower value 0.977 | S. cerevisiae deletion strains, locus YHR200W, strain rpn10, stronger effect = lower value 0.993 | S. cerevisiae deletion strains, locus YIL066C, strain RNR3, stronger effect = lower value 0.979 | S. cerevisiae deletion strains, locus YIL073C, strain SPO22, stronger effect = lower value 1.01 | S. cerevisiae deletion strains, locus YIL125W, strain kgd1, stronger effect = lower value 0.993 | S. cerevisiae deletion strains, locus YIR030C, strain dcg1, stronger effect = lower value 0.995 | S. cerevisiae deletion strains, locus YJL095W, strain BCK1, stronger effect = lower value 0.973 | S. cerevisiae deletion strains, locus YJL134W, strain LCB3, stronger effect = lower value 0.982 | S. cerevisiae deletion strains, locus YJL168C, strain set2, stronger effect = lower value 0.987 | S. cerevisiae deletion strains, locus YJL187C, strain SWE1 (second series), stronger effect = lower value 0.978 | S. cerevisiae deletion strains, locus YJR043C, strain POL32, stronger effect = lower value 0.991 | S. cerevisiae deletion strains, locus YJR075W, strain HOC1, stronger effect = lower value 0.977 | S. cerevisiae deletion strains, locus YKL009W, strain mrt4, stronger effect = lower value 0.949 | S. cerevisiae deletion strains, locus YKL068W, stronger effect = lower value 0.993 | S. cerevisiae deletion strains, locus YKL085W, strain MDH1 (second series), stronger effect = lower value 0.988 | S. cerevisiae deletion strains, locus YKL085W, strain MDH1, stronger effect = lower value 0.988 | S. cerevisiae deletion strains, locus YKL190W, strain CNB1, stronger effect = lower value 0.993 | S. cerevisiae deletion strains, locus YKR001C, strain vps1, stronger effect = lower value 0.999 | S. cerevisiae deletion strains, locus YLR039C, strain RIC1, stronger effect = lower value 0.966 | S. cerevisiae deletion strains, locus YLR058C, strain SHM2, stronger effect = lower value 0.971 | S. cerevisiae deletion strains, locus YLR102C, strain apc9, stronger effect = lower value 0.987 | S. cerevisiae deletion strains, locus YLR262C, strain YPT6, stronger effect = lower value 0.946 | S. cerevisiae deletion strains, locus YLR268W, strain sec22, stronger effect = lower value 0.993 | S. cerevisiae deletion strains, locus YLR330W, strain CHS5, stronger effect = lower value 0.989 | S. cerevisiae deletion strains, locus YLR342W, strain FKS1 (second series), stronger effect = lower value 0.975 | S. cerevisiae deletion strains, locus YLR371W, strain rom2, stronger effect = lower value 0.995 | S. cerevisiae deletion strains, locus YLR418C, strain cdc73, stronger effect = lower value 0.959 | S. cerevisiae deletion strains, locus YML016C, strain PPZ1, stronger effect = lower value 0.993 | S. cerevisiae deletion strains, locus YML032C, strain rad52, stronger effect = lower value 0.989 | S. cerevisiae deletion strains, locus YML124C, strain tub3, stronger effect = lower value 0.998 | S. cerevisiae deletion strains, locus YMR078C, strain ctf18, stronger effect = lower value 0.991 | S. cerevisiae deletion strains, locus YMR223W, strain ubp8, stronger effect = lower value 0.988 | S. cerevisiae deletion strains, locus YMR263W, strain SAP30, stronger effect = lower value 0.98 | S. cerevisiae deletion strains, locus YMR307W, strain GAS1, stronger effect = lower value 0.976 | S. cerevisiae deletion strains, locus YNL067W, strain RPL9B, stronger effect = lower value 0.972 | S. cerevisiae deletion strains, locus YNL128W, strain TEP1, stronger effect = lower value 0.957 | S. cerevisiae deletion strains, locus YNL153C, strain GIM3, stronger effect = lower value 0.984 | S. cerevisiae deletion strains, locus YNL233W, strain BNI4, stronger effect = lower value 0.984 | S. cerevisiae deletion strains, locus YNL250W, strain rad50, stronger effect = lower value 0.984 | S. cerevisiae deletion strains, locus YNL271C, strain bni1, stronger effect = lower value 0.992 | S. cerevisiae deletion strains, locus YNL298W, strain CLA4, stronger effect = lower value 0.995 | S. cerevisiae deletion strains, locus YNL307C, strain MCK1, stronger effect = lower value 0.998 | S. cerevisiae deletion strains, locus YNL322C, strain KRE1, stronger effect = lower value 0.978 | S. cerevisiae deletion strains, locus YNR052C, strain pop2, stronger effect = lower value 0.99 | S. cerevisiae deletion strains, locus YOL006C, strain TOP1, stronger effect = lower value 0.967 | S. cerevisiae deletion strains, locus YOL012C, strain htz1 0.881 | S. cerevisiae deletion strains, locus YOL147C, strain pex11, stronger effect = lower value 0.998 | S. cerevisiae deletion strains, locus YOR061W, strain CKA2, stronger effect = lower value 0.967 | S. cerevisiae deletion strains, locus YOR069W, strain VPS5, stronger effect = lower value 0.989 | S. cerevisiae deletion strains, locus YOR136W, strain idh2, stronger effect = lower value 0.986 | S. cerevisiae deletion strains, locus YOR144C, strain elg1, stronger effect = lower value 0.995 | S. cerevisiae deletion strains, locus YOR184W, strain ser1, stronger effect = lower value 0.987 | S. cerevisiae deletion strains, locus YOR316C, strain cot1, stronger effect = lower value 0.975 | S. cerevisiae deletion strains, locus YPL055C, strain LGE1, stronger effect = lower value 0.956 | S. cerevisiae deletion strains, locus YPL241C, strain CIN2, stronger effect = lower value 0.989 | S. cerevisiae deletion strains, locus YPR119W, strain clb2, stronger effect = lower value 0.997 | S. cerevisiae deletion strains, locus YPR141C, strain kar3, stronger effect = lower value 0.984 | S. cerevisiae deletion strains, locus YPR163C, strain tif3, stronger effect = lower value 1 | S. cerevisiae deletion strains, locus YPR167C, strain met16, stronger effect = lower value 0.987 | S. cerevisiae deletion strains, strain wtn01, stronger effect = lower value 1 | S. cerevisiae strains, strain wild type, stronger effect = lower value 0.987
